Test results from PubChem BioAssay (NCATS).
Where “and” joins values, the source holds several entries; their conditions need not be identical. Identical values can stand only once. Inconclusive results are not listed. Where a call stands in place of a potency, no number is given. Some compounds were tested as several samples or in several runs, with calls that do not always agree. Calls of active or inactive are those of the source. Unless noted, the call rests on the fitted dose curve; in most records, active means well fitted curve in the direction sought with a large enough effect; inconclusive means small, poorly fitted or top-dose-only effect, or another doubt; inactive means no such curve, though single readings can be large; an effect the other way counts as inactive or inconclusive.

Assays:
[1] = target: Glutathione peroxidase 1 (Homo sapiens) (UniProt P07203); assay: Primary qHTS Assay for Inhibitors of Recombinant Selenoprotein Glutathione Peroxidase 1 (GPX1) (AID 1845191); further: nearly all actives have a fitted effect of over 65% in size
Outline: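 NADPH consumption tracked by fluorescence at 340/450 nm between t=0 and t=15 min, room temperature. Final mix: 10 nM GPX1, 100 nM glutathione reductase, 1 mM GSH, 0.5 mM NADPH, 0.5 mM cumene hydroperoxide, 0.01% BSA; 30 min compound–enzyme preincubation.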

[2] = target: Phospholipid hydroperoxide glutathione peroxidase GPX4 (Homo sapiens) (UniProt P36969); assay: Primary qHTS Assay for Inhibitors of Recombinant Selenoprotein Glutathione Peroxidase 4 (GPX4) (AID 1845192); further: nearly all actives have a fitted effect of over 65% in size; further: potency means the concentration at half of the fitted maximal effect
Outline: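 NADPH consumption followed by fluorescence at 340/450 nm, t=0 and after 15 min at room temperature. Reaction started with cumene hydroperoxide (0.5 mM final) after 30 min compound–GPX4 preincubation; final 200 nM GPX4, 100 nM GR, 1 mM GSH, 0.5 mM NADPH.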

[3] = target: Luciferin 4-monooxygenase (Photinus pyralis) (UniProt P08659); assay: Primary firefly luciferase (FLuc) qHTS assay for identification of artifact compounds. (AID 1845220); further: nearly all actives have a fitted effect of over 60% in size
Outline: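 Cell-free, 1536-well qHTS. Buffer pH 7.6 with 0.01% Tween-20 and 0.05% BSA; 10 uM D-luciferin, 10 uM ATP; 10 nM P. pyralis luciferase; luminescence after 5 min.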

[4] = tested on: Nanoluciferase (engineered Oplophorus gracilirostris luciferase); assay: Primary Nanoluciferase (NLuc) qHTS assay for identification of artifact compounds. (AID 1845222)
Outline: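 Compounds are pinned into diluted (1:55) conditioned medium of NLuc-expressing S16 cells and held 15 min at room temperature protected from light. Nano-Glo substrate follows, and luminescence is read 5 min later.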

[5] = Primary redox qHTS assay for identification of artifact compounds. (AID 1845223)
Outline: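 Redox-cycling detection via DTT (250 uM final) oxidation coupled to Amplex Red (25 uM)/HRP (250 mU/mL) in HBSS. 15 min preincubation plus 30 min after DTT, room temperature. Ex/Em 525/598 nm; 4-parameter Hill fit against DMSO and 10 uM DA3003.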

[6] = qHTS drug screen for cell cycle checkpoint inhibitors in PARPi-resistant BRCA-mutant ovarian cancer cell lines. (AID 1963452; calls by dose curve); settings: PEO1/OlaR viability, CellTiter-Glo luminescence, 96 h, stronger effect = lower value
Outline: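 PEO1, PEO4 and PEO1/OlaR ovarian cancer cells, 600 per well, exposed 96 h at 37C to a dilution series. Viability read by CellTiter-Glo luminescence, normalized to DMSO and empty wells; activity summarized as Z-AUC.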

[7] = Primary fluorescence-based thiol-reactive (MSTI) qHTS assay for identification of artifact compounds. (AID 1845221);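 further: thiol-reactive compounds lower the probe fluorescence signal; nearly all actives have a fitted effect of over 65% in size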
Outline: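 Curve-fitted percent inhibition (4-parameter Hill) derived from fluorescence, Ex 525/Em 598 nm, scaled with Acetyl-MSTI and MSTI; 1 h incubation at room temperature.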

[8] = target: Cytochrome P450 3A4 (Homo sapiens) (UniProt P08684); assay: qHTS for inhibitors of CYP3A4 against the NCATS DSHEA and TCM libraries (AID 1919971);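 further: inhibition lowers luminescence from luciferin made by CYP3A4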
Outline: (§1)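 Isoform-specific enzyme and substrate levels; enzyme-free wells as background. Reaction: 1x NADPH regenerating system, 30-45 min, room temperature, shielded from light; luminescent detection reagent added, 30 min.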

[9] = target: Cytochrome P450 2D6 (Homo sapiens) (UniProt P10635); assay: qHTS for inhibitors of CYP2D6 against the NCATS DSHEA and TCM libraries (AID 1919972)
Outline: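 qHTS, concentration–response format with most substances from 19.5 nM. CYP2D6 + pro-luciferin substrate, 15 min with compound, then 1x NADPH regen, 30–45 min RT dark. Glo detection 30 min, luminescence. Quinidine control.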

[10] = target: Cytochrome P450 2C19 (Homo sapiens) (UniProt P33261); assay: qHTS for inhibitors of CYP2C19 against the NCATS DSHEA and TCM libraries (AID 1919974);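 further: luminescence from luciferin released by CYP2C19 oxidation of a pro-luciferin substrate; potency means the concentration at half of the fitted maximal effect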
Outline: as §1

[11] = KB-3-1 P-gp reporter qHTS against the NCATS DSHEA and TCM libraries (AID 1919975)
Outline: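 CellTiter-Glo luminescence viability readout; KB-3-1 parental cells, 500/well, attached ~4 h, then compound for ~72 h, 37C, 5% CO2. Bortezomib intraplate control.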

[12] = qHTS Counterscreen for compound interference against the NCATS DSHEA and TCM libraries (AID 1919978); settings: firefly luciferase detection reagent interference, luminescence;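 further: compounds preincubated with 1 µM D-luciferin or buffer before detection reagent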
Outline: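 Luminescence counterscreen for detection-kit interference: compounds at 19.5 nM–39.8 uM final, 15 min RT with 1 uM D-luciferin or buffer only; detection reagent added, 30 min RT, then read.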

[13] = Dual reporter qHTS for agonist of Pregnane X Receptor (hPXR) against the NCATS DSHEA and TCM libraries: Fluorescence readout (AID 1920058)
Outline: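 In this qHTS counter-read, reporter-bearing HepG2 cells in charcoal-stripped serum received substances for approximately 24 h before viability was assessed fluorometrically with CellTiter-Fluor.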

[14] = target: Nuclear receptor subfamily 1 group I member 2 (Homo sapiens) (UniProt O75469); assay: Dual reporter qHTS for agonist of Pregnane X Receptor (hPXR) against the NCATS DSHEA and TCM libraries: Luminescence readout (AID 1920059)
Outline: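 Luminescent PXR reporter read (ONE-Glo) after a CellTiter-Fluor viability read, following 24 h, 37C treatment of HepG2 cells stably carrying hPXR-Luc.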

[15] = target: Nuclear receptor subfamily 1 group I member 2 (Homo sapiens) (UniProt O75469); assay: Dual reporter qHTS for antagonist of Pregnane X Receptor (hPXR) against the NCATS DSHEA and TCM libraries: Luminescence Readout (AID 1920060)
Outline: (§2)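 Rifampicin-stimulated (2 uM final) hPXR-luciferase HepG2 cells were treated for 24 h with DSNP/TCM substances. Viability came from CellTiter-Fluor fluorescence, reporter activity from ONE-Glo luminescence.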

[16] = Dual reporter qHTS for antagonist of Pregnane X Receptor (hPXR) against the NCATS DSHEA and TCM libraries: Fluorescence Readout (AID 1920061)
Outline: as §2

[17] = qHTS profiling for inhibitors of Plasmodium falciparum proliferation (AID 504749); further: nearly all actives have a fitted effect of over 60% in size; settings: P. falciparum in erythrocytes, SYBR Green DNA, 72 h, at 28.7 µM (top of the series)
Outline: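 In a 72 h erythrocytic culture (37 C, humidified, 5% CO2) at 2.5% hematocrit and 0.3% starting parasitemia, compounds were tested; SYBR Green I in detergent lysis buffer stained parasite DNA overnight.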

[18] = measured here: PEO1 parental Z-AUC

Sequence of Phospholipid hydroperoxide glutathione peroxidase GPX4 (Homo sapiens) (P36969 whole entry, looked up): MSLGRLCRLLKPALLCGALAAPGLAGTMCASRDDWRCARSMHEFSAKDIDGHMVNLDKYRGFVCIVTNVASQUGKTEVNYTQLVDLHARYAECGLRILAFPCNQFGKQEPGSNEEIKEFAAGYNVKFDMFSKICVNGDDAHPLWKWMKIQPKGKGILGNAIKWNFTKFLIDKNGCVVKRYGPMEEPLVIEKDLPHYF
Sequence of Glutathione peroxidase 1 (Homo sapiens) (P07203 whole entry, looked up): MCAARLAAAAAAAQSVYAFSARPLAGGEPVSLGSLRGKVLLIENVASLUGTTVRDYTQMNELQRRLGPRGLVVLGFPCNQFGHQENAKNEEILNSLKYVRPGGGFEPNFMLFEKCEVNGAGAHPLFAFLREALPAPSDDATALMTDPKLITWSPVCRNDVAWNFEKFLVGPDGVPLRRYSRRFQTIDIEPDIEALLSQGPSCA
Sequence of Nuclear receptor subfamily 1 group I member 2 (Homo sapiens) (O75469 whole entry, looked up): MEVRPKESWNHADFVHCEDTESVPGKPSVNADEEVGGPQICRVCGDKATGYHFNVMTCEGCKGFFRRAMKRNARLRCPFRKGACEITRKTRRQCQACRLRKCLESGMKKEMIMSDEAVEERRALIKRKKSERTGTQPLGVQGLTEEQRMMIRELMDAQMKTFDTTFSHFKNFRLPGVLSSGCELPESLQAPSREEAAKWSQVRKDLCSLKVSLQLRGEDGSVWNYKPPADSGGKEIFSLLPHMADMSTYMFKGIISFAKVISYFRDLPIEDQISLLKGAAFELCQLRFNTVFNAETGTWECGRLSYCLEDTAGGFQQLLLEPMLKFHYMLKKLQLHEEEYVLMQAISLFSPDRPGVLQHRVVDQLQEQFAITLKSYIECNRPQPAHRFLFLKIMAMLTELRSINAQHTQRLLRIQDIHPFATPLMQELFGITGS
Sequence of Cytochrome P450 2D6 (Homo sapiens) (P10635 whole entry, looked up): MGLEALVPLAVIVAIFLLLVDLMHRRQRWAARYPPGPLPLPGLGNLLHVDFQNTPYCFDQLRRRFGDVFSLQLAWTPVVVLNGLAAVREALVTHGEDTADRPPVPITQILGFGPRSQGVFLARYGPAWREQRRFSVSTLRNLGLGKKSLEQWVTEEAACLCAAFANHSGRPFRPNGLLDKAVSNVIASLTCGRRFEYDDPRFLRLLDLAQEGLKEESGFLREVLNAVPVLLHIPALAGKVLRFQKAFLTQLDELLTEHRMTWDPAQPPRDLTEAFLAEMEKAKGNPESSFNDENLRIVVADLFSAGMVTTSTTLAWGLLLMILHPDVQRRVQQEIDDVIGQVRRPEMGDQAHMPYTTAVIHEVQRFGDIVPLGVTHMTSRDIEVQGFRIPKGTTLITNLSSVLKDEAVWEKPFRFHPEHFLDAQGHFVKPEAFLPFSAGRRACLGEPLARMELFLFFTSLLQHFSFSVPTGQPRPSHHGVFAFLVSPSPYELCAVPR
Sequence of Cytochrome P450 2C19 (Homo sapiens) (P33261 whole entry, looked up): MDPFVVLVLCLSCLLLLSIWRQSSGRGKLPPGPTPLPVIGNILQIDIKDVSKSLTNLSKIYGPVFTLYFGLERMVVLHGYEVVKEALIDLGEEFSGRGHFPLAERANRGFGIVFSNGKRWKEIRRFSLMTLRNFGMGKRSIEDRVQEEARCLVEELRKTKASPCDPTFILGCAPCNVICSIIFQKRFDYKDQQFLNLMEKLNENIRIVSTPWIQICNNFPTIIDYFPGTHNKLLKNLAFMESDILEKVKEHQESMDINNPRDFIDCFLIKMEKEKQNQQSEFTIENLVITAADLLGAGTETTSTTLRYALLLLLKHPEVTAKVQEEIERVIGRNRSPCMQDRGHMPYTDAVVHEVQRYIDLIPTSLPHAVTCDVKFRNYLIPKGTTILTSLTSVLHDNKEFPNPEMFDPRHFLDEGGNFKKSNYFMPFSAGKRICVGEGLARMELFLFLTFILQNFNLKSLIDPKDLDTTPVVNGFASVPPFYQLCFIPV
Sequence of Cytochrome P450 3A4 (Homo sapiens) (P08684 whole entry, looked up, canonical isoform): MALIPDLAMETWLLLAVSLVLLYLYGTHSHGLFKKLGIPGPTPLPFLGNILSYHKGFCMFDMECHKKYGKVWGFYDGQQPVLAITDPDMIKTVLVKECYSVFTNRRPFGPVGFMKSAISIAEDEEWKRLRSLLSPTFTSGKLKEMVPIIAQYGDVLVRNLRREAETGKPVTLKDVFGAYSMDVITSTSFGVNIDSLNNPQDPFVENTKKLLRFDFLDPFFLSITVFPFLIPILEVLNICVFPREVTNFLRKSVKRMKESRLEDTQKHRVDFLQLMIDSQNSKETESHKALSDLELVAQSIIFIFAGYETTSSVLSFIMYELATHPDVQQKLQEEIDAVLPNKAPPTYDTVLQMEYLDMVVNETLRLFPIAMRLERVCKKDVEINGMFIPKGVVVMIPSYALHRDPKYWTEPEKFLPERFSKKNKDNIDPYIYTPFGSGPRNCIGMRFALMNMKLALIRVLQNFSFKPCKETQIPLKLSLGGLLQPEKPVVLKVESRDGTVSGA

For CCC(C)C(=O)O[C@@H]1[C@@H](O)[C@@H](O[C@H]2O[C@H](CO)[C@@H](O)[C@H](O)[C@H]2O)O[C@H](CO)[C@H]1O (stereo partly specified), the Potency [1] was “inactive”, the Potency [2] was “inactive” and the Potency [3] was “inactive”. For the same molecule, the Potency [4] was “inactive” and the Potency [5] was “inactive”.

For CC1C(=O)CC2C3C(O)CC(C(=O)O)C12CC3(C)C (stereo unspecified), the Potency [1] was “inactive”, the Potency [2] was “inactive” and the Potency [3] was “inactive”. For the same molecule, the Potency [5] was “inactive”.

For OC[C@H]1O[C@@H](Oc2cc(O)cc(/C=C/c3ccc(O)cc3)c2)[C@H](O)[C@@H](O)[C@@H]1O, the Potency [1] was “inactive”, the Potency [2] was “inactive” and the Potency [3] was “inactive”. For the same molecule, the Potency [4] was “inactive”, the Potency [5] was “inactive” and the Z-AUC [6] was 1.9 (inactive). The Z-AUC [6, 18] was 1.63 and the Z-AUC ([6]; measured here: PEO4 Z-AUC) was 1.47.

With COc1cc(COC2OC(CO)C(O)C(O)C2O)cc(OC)c1O (stereo unspecified) the Potency [1] was “inactive”, the Potency [2] was “inactive” and the Potency [3] was “inactive”. The Potency [5] was “inactive”.

For CCc1nc(C(N)=O)c(Nc2ccc(N3CCC(N4CCN(C)CC4)CC3)c(OC)c2)nc1NC1CCOCC1, the Potency [1] was “inactive”, the Potency [2] was “inactive” and the Potency [3] was “inactive”. The Potency [4] was “inactive”, the Potency [5] was “inactive” and the Z-AUC [6] was 1.23 (inactive). The Z-AUC [6, 18] was 0.97 and the Z-AUC ([6]; measured here: PEO4 Z-AUC) was 0.904.

In the case of CC1[C@@H](O)[C@@H](O)C2[C@]3(C)C(C[C@H]4OC(=O)[C@H](O)[C@]1(O)[C@@]24C)C(C)(O)C[C@H](O)[C@H]3O (stereo partly specified), the Potency [1] is reported as “inactive”, the Potency [2] is reported as “inactive” and the Potency [3] is reported as “inactive”. The Potency [5] was “inactive”.

With O=C1NC(=Nc2ccccc2F)S/C1=C\c1ccc(C(=O)O)cc1 the Potency [1] was “inactive”, the Potency [2] was “inactive” and the Potency [7] was “inactive”. The Potency [4] was “inactive” and the Potency [5] was “inactive”.

With OC[C@H]1O[C@@H](n2cnc3c2NC=NC[C@H]3O)C[C@@H]1O the Potency [1] was “inactive”, the Potency [2] was “inactive” and the Potency [3] was “inactive”. The Potency [5] was “inactive”, the Z-AUC [6] was -0.043 (inactive) and the Z-AUC [6, 18] was 0.0818. For the same molecule, the Z-AUC ([6]; measured here: PEO4 Z-AUC) was 0.0721.

For Cc1cc(C)cc(NC(=O)Cc2ccc(OC(C)(C)C(=O)O)cc2)c1, the Potency [1] was “inactive”, the Potency [2] was “inactive” and the Potency [7] was “inactive”. The Potency [4] was “inactive”, the Z-AUC [6] was -0.433 (inactive) and the Z-AUC [6, 18] was -0.359. It also gave a Z-AUC ([6]; measured here: PEO4 Z-AUC) of -0.00799.

In the case of CCOC(=O)c1ccnc(CNCC(=O)N(CC)CCN(C)C)c1, the Potency [1] is reported as “inactive”, the Potency [2] is reported as “inactive” and the Potency [7] is reported as “inactive”. For the same molecule, the Potency [4] was “inactive”, the Potency [5] was “inactive” and the Z-AUC [6] was 1.38 (inactive). The Z-AUC [6, 18] was 0.751 and the Z-AUC ([6]; measured here: PEO4 Z-AUC) was 0.779.

For CCCCS(=O)(=O)Nc1ncnc(OCCOc2ncc(Br)cn2)c1-c1ccc(Br)cc1, the Potency [1] was “inactive”, the Potency [2] was “inactive” and the Potency [7] was “inactive”. For the same molecule, the Potency [5] was “inactive”.

For CC1=CCC(C(C)(C)O)CC1 (stereo unspecified), the Potency [1] was “inactive”, the Potency [2] was “inactive” and the outcome [8] was “inactive”. For the same molecule, the outcome [9] was “inactive”, the Potency [10] was 3.55 µM (active) and the outcome [11] was “inactive”. For the same molecule, the max response [12] was -0.821% (inactive), the outcome [13] was “inactive” and the outcome [14] was “inactive”. The outcome [15] was “inactive”, the outcome [16] was “inactive” and the activity, negative = inhibition ([17]; parasite line A) was 7.42% (inactive). For the same molecule, the activity, negative = inhibition ([17]; parasite line B) was 12.4% (inactive).

With CCOc1nc2cccc(C(=O)OCc3oc(=O)oc3C)c2n1Cc1ccc(-c2ccccc2-c2noc(O)n2)cc1 the Potency [1] was “inactive”, the Potency [2] was “inactive and 12.6 µM (active)” and the Potency [7] was “inactive”. For the same molecule, the Potency [5] was “inactive”.
